KDM5B inhibitor: blocks human KDM5B histone demethylase activity; KDM5B demethylase, FDH-coupled NADH fluorescence (FDH is formaldehyde dehydrogenase); Potency, µM (doses to about 57.7 µM), most hits filed as inhibitors; 220,000 compounds, 2.6% hits; AID 1347165; active means well fitted inhibition curve with a large enough effect; further: nearly all actives have a fitted effect of over 70% in size
Target sequence (Q9UGL1 whole entry, looked up): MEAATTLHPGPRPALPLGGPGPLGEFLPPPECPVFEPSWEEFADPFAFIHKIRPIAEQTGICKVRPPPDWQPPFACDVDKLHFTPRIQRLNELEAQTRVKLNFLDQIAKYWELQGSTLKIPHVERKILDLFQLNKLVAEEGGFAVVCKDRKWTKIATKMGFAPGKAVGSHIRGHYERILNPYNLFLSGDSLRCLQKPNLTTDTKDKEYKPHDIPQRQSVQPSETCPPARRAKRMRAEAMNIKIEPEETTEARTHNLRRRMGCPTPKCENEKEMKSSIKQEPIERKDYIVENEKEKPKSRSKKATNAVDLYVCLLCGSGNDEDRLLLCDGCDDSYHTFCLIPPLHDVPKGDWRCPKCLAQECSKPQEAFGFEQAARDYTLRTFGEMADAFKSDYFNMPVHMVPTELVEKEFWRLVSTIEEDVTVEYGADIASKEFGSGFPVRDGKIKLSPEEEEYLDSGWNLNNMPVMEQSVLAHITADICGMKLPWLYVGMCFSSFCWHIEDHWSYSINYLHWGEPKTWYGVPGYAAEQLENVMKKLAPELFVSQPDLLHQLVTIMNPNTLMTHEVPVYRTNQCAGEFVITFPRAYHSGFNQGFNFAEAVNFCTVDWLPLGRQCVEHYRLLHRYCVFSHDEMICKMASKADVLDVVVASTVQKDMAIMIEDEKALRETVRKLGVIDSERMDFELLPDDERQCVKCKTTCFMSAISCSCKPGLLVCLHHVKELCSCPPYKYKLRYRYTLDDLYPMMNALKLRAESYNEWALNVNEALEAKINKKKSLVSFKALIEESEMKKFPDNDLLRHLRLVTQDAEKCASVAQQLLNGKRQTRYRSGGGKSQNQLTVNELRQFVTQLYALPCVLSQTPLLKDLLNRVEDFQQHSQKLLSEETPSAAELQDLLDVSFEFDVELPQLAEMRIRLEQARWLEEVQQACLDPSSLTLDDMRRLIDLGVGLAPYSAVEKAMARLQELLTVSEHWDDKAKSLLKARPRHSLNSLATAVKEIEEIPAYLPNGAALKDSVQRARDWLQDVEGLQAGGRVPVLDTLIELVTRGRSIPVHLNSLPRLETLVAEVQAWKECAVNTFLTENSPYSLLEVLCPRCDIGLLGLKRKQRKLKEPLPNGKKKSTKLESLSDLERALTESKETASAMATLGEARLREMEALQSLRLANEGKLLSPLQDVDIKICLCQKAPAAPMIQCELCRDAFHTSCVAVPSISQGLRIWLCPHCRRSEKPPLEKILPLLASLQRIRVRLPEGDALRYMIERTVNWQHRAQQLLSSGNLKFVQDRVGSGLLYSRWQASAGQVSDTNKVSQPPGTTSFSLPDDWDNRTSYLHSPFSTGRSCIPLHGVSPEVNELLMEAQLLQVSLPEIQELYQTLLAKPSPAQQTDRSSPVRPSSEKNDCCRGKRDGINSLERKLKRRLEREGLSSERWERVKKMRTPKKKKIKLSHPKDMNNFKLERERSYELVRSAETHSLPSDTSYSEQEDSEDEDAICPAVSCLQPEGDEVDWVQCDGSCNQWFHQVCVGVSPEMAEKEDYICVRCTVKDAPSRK
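Coupled FDH/NAD⁺ fluorescence readout. KDM5BΔAP 200 nM final; compound titration, 10 min RT preincubation; substrate mix 12.5 µM H3K4me3, 25 µM 2-OG, 50 µM Fe(II), 100 µM ascorbate, 0.25 mM NAD⁺, 0.25 U/mL FDH; ΔRFU over 30 min.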
Of the large screens only hits and unclear results are named; the others gave an inactive call. This is one part of a sample in which hits are shown more often than they occur.

COc1ccc(C(=O)NCCn2ccn3nc(-c4ccc(C)c(C)c4)cc3c2=O)cc1	KDM5B inhibitor 17.8µM
COc1ccc2nc3n(c2c1)[C@@H](CNC(C)C)COC3	none
Cc1ccccc1OCC(=O)NC12CC3CC(CC(C3)C1)C2	none
O=C(Cc1cccc(F)c1)NCc1nnc2c(-c3nc(C4CC4)no3)cccn12	KDM5B inhibitor 31.6µM
Cc1ccccc1C(=O)N1CCc2nc(-c3ccccc3)nc(-c3ccc(Cl)cc3)c2C1	none
CN(C)c1ccc(NC(=O)CCn2ccn3nc4c(c3c2=O)CCCC4)cc1	none
CN(Cc1ccccc1)C(=O)c1cc(=O)[nH]c2ccc(S(=O)(=O)Nc3ccc(F)cc3)cc12	none
COc1ccc(NC(=O)Cn2cccc2-c2nc(-c3ccc4c(c3)OCO4)no2)cc1	none
Cc1ccc(C(=O)NCc2nnc3c(-c4nc(C5CC5)no4)cccn23)cc1C	KDM5B inhibitor 10µM
CN(CC(=O)Nc1ccccc1)C(=O)C(C)(C)C#N	none
COc1ccc(-c2cc3c(=O)n(CCNC(=O)c4cc(OC)cc(OC)c4)ccn3n2)cc1	none
NC(=O)c1ccc(COC(=O)CCC(=O)c2ccc(Cl)cc2)c([N+](=O)[O-])c1	none
COc1ccc(-c2nnc(C[C@@H]3C[C@@H](C(C)C)[C@H](CN4CCN(C)CC4)C=C3C)o2)cc1	none
O=C(NCC1CC1)c1cccc(OC2CN(C3CCN(Cc4ccccc4)CC3)C2)c1	none
O=S(=O)(NCCO)c1ccc(I)cc1	none
O=C(c1ccc2nc[nH]c2c1)N1CCCC2(C1)Nc1cccnc1NC2=NC1CCCC1 (configuration not stated)	KDM5B inhibitor 28.2µM
O=C(O)c1cccc(C(=O)N2C[C@@H]3C[C@H](C2)c2ccc(NC(=O)c4ccco4)c(=O)n2C3)c1	none
COc1ccc(NC(=O)O[C@@H]2CO[C@H]3[C@@H]2OC[C@@H]3n2nnnc2Sc2ccccc2)cc1	none
CCOC(=O)Nc1ccc(N2CCn3c(nc4ccccc43)C2)cc1	none
O=C(NCCn1ccn2nc(-c3ccc(F)cc3)cc2c1=O)c1ccc(F)c(Cl)c1	none
C/C(=N/NC(=O)C1CCC(C(C)(C)C)CC1)C1CC2CCC1C2 (configuration not stated)	none
O=C(NCc1ccc(C(F)(F)F)cc1)c1nc2sccn2c1Br	none
CCC(=O)N1Cc2ccccc2CC2(CCCCN2CC2CCOCC2)C1 (configuration not stated)	none
CCn1cc(S(=O)(=O)N2CC(N(Cc3cccnc3)CC(C)C)C2)cn1	none
CC(C)NC(=O)C(Cl)c1ccccc1 (configuration not stated)	none
O=C1NC2(CCN(Cc3ccsc3)C2)Oc2ccccc21 (configuration not stated)	none
COc1ccc(-c2noc(CC3CCN(C(=O)c4ccccc4OC)CC3)n2)cc1	none
CNC(=O)[C@@H]1CN(C(=O)c2cc3cc(OC)ccc3[nH]2)C[C@H]1CO	KDM5B inhibitor 22.4µM
COc1nc2nc(CCc3ccccc3)n(C)c2cc1-c1ccc(CO)cc1	KDM5B inhibitor 35.5µM
Cc1ccc(-c2cc3c(=O)n(CCNC(=O)C4CCCCC4)ccn3n2)cc1C	none
Cn1cc(CN2CCOc3cc([S+](=O)([O-])Nc4ccccc4)ccc3C2)cn1	none
COc1ccc2cnn(CC(=O)Nc3ccccc3Br)c(=O)c2c1OC	none
O=C(CCc1c[nH]c2ccccc12)NCc1ccc(CN2CCCC2)cc1	none
Cc1ccc(OCC(=O)N2CCCC(CO)(CCOc3ccccc3)C2)cc1 (configuration not stated)	none
COc1ccc(C(=O)N2CCCC3(C2)Nc2cccnc2NC3=NCc2ccccc2)cc1 (configuration not stated)	KDM5B inhibitor 28.2µM
CCCCNC(=O)c1cccc2c1CCN2S(=O)(=O)c1ccccc1	none
CC(OC(=O)c1cc(=O)c2cc(Cl)ccc2o1)C(=O)N(C)c1ccccc1 (configuration not stated)	none
COc1cc(C#N)ccc1OC(C)C(=O)Nc1ccc(C)cc1C (configuration not stated)	none
O=C(c1ccc(Cl)nc1)N1CCn2c(nn(-c3ccncc3)c2=O)C1	none
Cc1ccc2nc([C@H]3CCN(Cc4cccs4)C3)[nH]c2c1	none
Cc1cc(NC(=O)Cn2ccn3nc4c(c3c2=O)CCCC4)no1	KDM5B inhibitor 25.1µM
COc1ccc(CCNC(=O)c2c(C)noc2-c2cc(OC)cc(OC)c2)cc1	none
Fc1nc(F)c(F)c(Sc2cccc3cccnc23)c1F	none
COc1ccc(CCC(=O)N2CCCC(Cc3noc(-c4ccccc4)n3)C2)cc1 (configuration not stated)	none
Cc1ccc(C(=O)NCc2ccc(N3CCCC3)nc2)cc1F	none
COc1ccc(NC(=O)/C=C/c2nc3ccccc3o2)c(OC)c1	none
O=C(c1ccccc1F)N1C[C@@H](CO)[C@H](c2nc(C3CC3)no2)C1	none
O=C(Nc1cccc(Cl)c1)c1ccc2c(c1)CCC2	none
CCN1CCC(NC(=O)CN(C)Cc2ccc(C(F)(F)F)cc2)CC1	none
CC(C)n1cnnc1-c1nn(C)c2c1CN(C(=O)CC1CCCC1)CC2	none
COc1ccccc1-c1cc2c(nc1OC)nc(CC1CC1)n2C	KDM5B inhibitor 39.8µM
O=C(NC1CCC(c2ccccc2)CC1)c1ccncc1 (configuration not stated)	none
CC(C)CNC(=O)Cn1c(=O)c2c(ncn2C)n(C)c1=O	none
CCC(=O)N1CCC(Cc2noc(-c3ccccc3)n2)C1 (configuration not stated)	none
Cc1cnc(C(=O)N[C@@H]2CCC[C@@H]2C(=O)N2CCN(c3ccccn3)CC2)cn1	none
Cc1noc([C@@H]2CN(C(=O)CCc3c[nH]c4ccccc34)C[C@H]2CO)n1	none
COCC(=O)Nc1nc2c(s1)C[C@@H]1[C@](C)(CO)[C@H](O)CC[C@@]1(C)[C@@H]2CC(=O)NCc1cccnc1	none
COc1ccc(CC(=O)N2CC[C@H]3CC(=O)N(CCN4CCNC4=O)CC[C@H]3C2)cc1	none
Cc1nc2ccc(C(=O)N3C[C@@H](CN4CCCCC4)[C@@H](CO)C3)cc2s1	none
CCN(CC)Cc1ccccc1CNC(=O)c1cc2ccc(OC)cc2nc1C	none
COc1ccc(NC(=O)N[C@H]2CO[C@H]3[C@@H]2OC[C@H]3OC(=O)Nc2ccc(OC)cc2)cc1	none
COc1cccc(NC(=O)c2cc3c(N4CCSCC4)nc(C)cn3n2)c1	KDM5B inhibitor 28.2µM
C#CCNC(=O)c1onc(-c2ccc(F)cc2)c1[C@H](C)O	none
CCCC(=O)NCCc1noc(-c2ccccc2)n1	none
COc1ccc(C(=O)N2CCc3nc(C)nc(-c4ccc(O)cc4)c3C2)cc1	none
Cc1ccc(C(=O)COC(=O)CC23CC4CC(CC(O)(C4)C2)C3)s1	none
Cn1cc([C@@H](NC(=O)c2cccc3c2NCCC3)C2CC(O)C2)cn1 (some centres not stated)	KDM5B inhibitor 28.2µM
O=C(c1cccc(Cl)c1)N1CCCC2(C1)NC(=O)N(Cc1ccccc1)C2=O (configuration not stated)	none
O=C(c1cnc(N2CCOCC2)c2ccccc12)N1CCCCC1	none
COc1ccc(-c2cc(C(=O)NCc3c(C)cc(C)[nH]c3=O)c3c(c2)N(C(C)C)CCO3)cc1OC	KDM5B inhibitor 35µM
O=C(O)c1ccc(-c2ncc3cnc(-c4cccc(F)c4)cn23)cc1	KDM5B inhibitor 35µM
O=C(CCc1c[nH]c2ccccc12)Nc1ccc(F)c(F)c1F	none
COc1ccc(C(=O)N2CCCC3(C2)NC(=O)N(Cc2ccc(C)cc2)C3=O)cc1 (configuration not stated)	none
CCOc1ccc(NC(=O)COc2ncnc3ccc(Br)cc23)c([N+](=O)[O-])c1	none
COc1ccc(N2CCCS2(=O)=O)cc1NS(=O)(=O)c1ccc(F)c(C)c1	none

Screening data: PubChem BioAssay, National Center for Advancing Translational Sciences (NCATS)
